Test results from PubChem BioAssay (Tox21).
Inconclusive results are not listed. The source made the active and inactive calls. Unless noted, calls follow the shape of the full dose curve.

How the values were obtained:
[1] = qHTS assay to identify small molecule agonists of the peroxisome proliferator-activated receptor delta (PPARd) signaling pathway - cell viability counter screen (AID 743211; active = well fitted curve in the direction sought with a large enough effect in the repeat runs; an effect the other way counts as inactive or inconclusive; also: nearly all actives have a fitted effect of over 55% in size)
Method in brief: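 Following 5 h plating at 37 C and 5% CO2, PPARd UAS-bla HEK293H cells took up test compounds for 17 h. Viability was quantified by luminescence 30 min after CellTiter-Glo addition at room temperature.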

[2] = qHTS assay to identify small molecule agonists of the farnesoid-X-receptor (FXR) signaling pathway - cell viability counter screen (AID 743218; active = well fitted curve in the direction sought with a large enough effect in the repeat runs; an effect the other way counts as inactive or inconclusive; also: nearly all actives have a fitted effect of over 45% in size)
Method in brief: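 Same-well cytotoxicity check on FXR-UAS-bla HEK 293T cells: 5 h attachment, 16 h compound at 37 C, CellTiter-Glo luminescence read at room temperature after 30 min.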

[3] = qHTS assay to identify small molecule antagonists of the farnesoid-X-receptor (FXR) signaling pathway - cell viability counter screen (AID 743221; active = well fitted cell-killing curve with a large enough effect in the repeat runs, not every such curve was filed as active; also: nearly all actives have a fitted effect of over 50% in size)
Method in brief: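 Compound effects on cell number were measured as CellTiter-Glo luminescence in HEK 293T cells expressing FXR-UAS-bla, after 16 h at 37 C with 50 uM CDCA (final).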

[4] = qHTS assay to identify small molecule agonists of the vitamin D receptor (VDR) signaling pathway - cell viability counter screen (AID 743224; active = well fitted curve in the direction sought with a large enough effect in the repeat runs; an effect the other way counts as inactive or inconclusive; also: series mostly up to about 63 µM; nearly all actives have a fitted effect of over 50% in size)
Method in brief: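 Counter screen for cytotoxicity: VDR-bla cells at 2,000 cells/well, 16 h compound exposure, then CellTiter-Glo luminescence after the beta-lactamase measurement.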

[5] = qHTS assay to identify small molecule antagonists of the vitamin D receptor (VDR) signaling pathway - cell viability counter screen (AID 743225; active = well fitted curve in the direction sought with a large enough effect in the repeat runs; an effect the other way counts as inactive or inconclusive; also: nearly all actives have a fitted effect of over 50% in size)
Method in brief: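 In this counter screen, VDR-bla HEK 293T cells receive test compound plus 3 nM final calcitriol for 16 h at 37C. Room-temperature steps of 2 h with the beta-lactamase substrate, then 30 min with CellTiter-Glo, precede the luminescence read.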

[6] = qHTS assay to identify small molecule agonists of the NFkB signaling pathway - cell viability counter screen (AID 1159515); also: series mostly up to about 61 µM; nearly all actives have a fitted effect of over 55% in size
Method in brief: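 Counter screen run alongside the NFkB-bla agonist assay: ME-180 reporter cells exposed to compounds for 5 hr, then lysed with CellTiter-Glo in the same wells. Luminescence, read after 30 min, reflects viable cells.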

[7] = qHTS assay to identify small molecule agonists of the endoplasmic reticulum stress response signaling pathway (AID 1159516; active = well fitted activation curve with a large enough effect in the signal ratio in the repeat runs, not every such curve was filed as active; the % refers to the signal ratio)
Method in brief: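 For this screen, HeLa cells stably carrying beta-lactamase under the ER stress response element received test compounds, positive controls or DMSO for 5 hr at 37 C; B/G FRET substrate was then added and dual-wavelength emission recorded.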

[8] = qHTS assay to identify small molecule agonists of the endoplasmic reticulum stress response signaling pathway - cell viability counter screen (AID 1159517); also: series mostly up to about 61 µM; nearly all actives have a fitted effect of over 50% in size
Method in brief: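 In parallel with the ESRE reporter read, cytotoxicity was scored by CellTiter-Glo luminescence (30 min, room temperature) on HeLa ESRE-bla cells dosed for 5 hr.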

[9] = qHTS assay to identify small molecule antagonists of the retinoid-related orphan receptor gamma (ROR-gamma) signaling pathway - cell viability counter screen (AID 1159520; active = well fitted curve in the direction sought with a large enough effect in the repeat runs; an effect the other way counts as inactive or inconclusive; also: nearly all actives have a fitted effect of over 50% in size)
Method in brief: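 Tet-on ROR gamma CHO cells were given compounds for 2 hr, then doxycycline hyclate at 1 uM final, and incubated 16 hr at 37 C. Viability was measured as ATP content by CellTiter-Glo luminescence.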

[10] = target: Nuclear receptor ROR-gamma (Homo sapiens) (UniProt P51449); assay: qHTS assay to identify small molecule antagonists of the retinoid-related orphan receptor gamma (ROR-gamma) signaling pathway (AID 1159521; active = well fitted curve in the direction sought with a large enough effect in the repeat runs; an effect the other way counts as inactive or inconclusive)
Method in brief: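 Screening format: cell-based luciferase reporter in CHO cells with doxycycline-inducible RORγ. Compound pre-exposure lasts 2 h, doxycycline is 1 uM final, induction runs 16 h at 37 C, and ONE-Glo luminescence is read.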

[11] = qHTS assay to identify small molecule agonists of the AP-1 signaling pathway - cell viability counter screen (AID 1159525); also: nearly all actives have a fitted effect of over 55% in size
Method in brief: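 Same-well cytotoxicity counter screen of the Tox21 10K library in ME-180 cells. The readout is ATP-dependent luminescence after 5 h compound treatment. Data are normalised to DMSO and tetra n-octyl ammonium bromide controls.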

[12] = target: Peroxisome proliferator-activated receptor delta (Homo sapiens) (UniProt Q03181); assay: qHTS assay to identify small molecule agonists of the peroxisome proliferator-activated receptor delta (PPARd) signaling pathway (AID 743212)
Method in brief: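 Tox21 library screened in GeneBLAzer PPARd UAS-bla HEK293H cells. After compound treatment at 37 C, a FRET-based beta-lactamase substrate was applied for 2 h and fluorescence recorded.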

[13] = qHTS assay to identify small molecule antagonists of the peroxisome proliferator-activated receptor delta (PPARd) signaling pathway - cell viability counter screen (AID 743213; active = well fitted curve in the direction sought with a large enough effect in the repeat runs; an effect the other way counts as inactive or inconclusive; also: nearly all actives have a fitted effect of over 50% in size)
Method in brief: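 PPARd-bla HEK293H cells were treated with compounds plus agonist L165041 (300 nM final) for 17 h at 37 C. Viability was then read in the same wells by CellTiter-Glo luminescence after 30 min at room temperature.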

[14] = target: Peroxisome proliferator-activated receptor delta (Homo sapiens) (UniProt Q03181); assay: qHTS assay to identify small molecule antagonists of the peroxisome proliferator-activated receptor delta (PPARd) signaling pathway (AID 743215; active = well fitted inhibition curve with a large enough effect in the signal ratio in the repeat runs, not every such curve was filed as active; the % refers to the signal ratio;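 also: cells stimulated with agonist L165041 at 300 nM final during compound exposure; series mostly up to about 62 µM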)
Method in brief: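 Screen format: qHTS, antagonist mode. HEK293H PPARd-bla cells received compound and 300 nM L165041 (final), 17 h, 37 C. Beta-lactamase detected via FRET substrate fluorescence, 2 h, room temperature.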

[15] = target: Bile acid receptor (Homo sapiens) (UniProt Q96RI1); assay: qHTS assay to identify small molecule antagonists of the farnesoid-X-receptor (FXR) signaling pathway (AID 743217; active = well fitted inhibition curve with a large enough effect in the signal ratio in the repeat runs, not every such curve was filed as active; the % refers to the signal ratio)
Method in brief: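 Quantitative HTS, beta-lactamase reporter format: FXR-UAS-bla HEK 293T cells co-treated 16 h at 37 °C with compounds and 50 uM final chenodeoxycholic acid, then read by B/G FRET fluorescence.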

[16] = target: Bile acid receptor (Homo sapiens) (UniProt Q96RI1); assay: qHTS assay to identify small molecule agonists of the farnesoid-X-receptor (FXR) signaling pathway (AID 743220; active = well fitted activation curve with a large enough effect in the signal ratio in the repeat runs, not every such curve was filed as active; the % refers to the signal ratio)
Method in brief: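 FXR-UAS-bla HEK 293T cells carrying a UAS-driven beta-lactamase reporter were plated for 5 h at 37C/5% CO2, then exposed to DMSO-dissolved Tox21 10K compounds for 16 h at 37C. A LiveBLAzer B/G FRET substrate was loaded for 2 h at room temperature before fluorescence reading.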

[17] = target: Vitamin D3 receptor (Homo sapiens) (UniProt P11473); assay: qHTS assay to identify small molecule agonists of the vitamin D receptor (VDR) signaling pathway (AID 743222)
Method in brief: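 Using LiveBLAzer B/G FRET detection, agonism was scored in VDR-bla cells exposed overnight (16 h, 37C) to DMSO-dissolved compounds; substrate incubation was 2 h at room temperature.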

[18] = target: Vitamin D3 receptor (Homo sapiens) (UniProt P11473); assay: qHTS assay to identify small molecule antagonists of the vitamin D receptor (VDR) signaling pathway (AID 743223; active = well fitted inhibition curve with a large enough effect in the signal ratio in the repeat runs, not every such curve was filed as active; the % refers to the signal ratio)
Method in brief: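 Beta-lactamase activity in VDR-bla cells is measured by FRET substrate fluorescence (2 h, room temperature) after cells spend 16 h at 37C with test compound and 3 nM final 1alpha,25-dihydroxyvitamin D3.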

[19] = qHTS assay to identify small molecule agonists of the AP-1 signaling pathway (AID 1159526)
[20] = target: Retinoic acid receptor RXR-alpha (Homo sapiens) (UniProt P19793); assay: qHTS assay to identify small molecule agonists of the RXR signaling pathway (AID 1159527); also: nearly all actives have a fitted effect of over 35% in size; also: potency is read from the fitted curve at half-maximal effect
Method in brief: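 Fluorescence ratio readout (460 vs 530 nm) from GeneBLAzer RXR-alpha HEK 293T cells after 16 hr compound treatment; cells seeded 5 hr beforehand in low-serum, charcoal-stripped medium.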

Measured: Potency

Chain of Bile acid receptor (Homo sapiens) (Q96RI1 whole entry, looked up): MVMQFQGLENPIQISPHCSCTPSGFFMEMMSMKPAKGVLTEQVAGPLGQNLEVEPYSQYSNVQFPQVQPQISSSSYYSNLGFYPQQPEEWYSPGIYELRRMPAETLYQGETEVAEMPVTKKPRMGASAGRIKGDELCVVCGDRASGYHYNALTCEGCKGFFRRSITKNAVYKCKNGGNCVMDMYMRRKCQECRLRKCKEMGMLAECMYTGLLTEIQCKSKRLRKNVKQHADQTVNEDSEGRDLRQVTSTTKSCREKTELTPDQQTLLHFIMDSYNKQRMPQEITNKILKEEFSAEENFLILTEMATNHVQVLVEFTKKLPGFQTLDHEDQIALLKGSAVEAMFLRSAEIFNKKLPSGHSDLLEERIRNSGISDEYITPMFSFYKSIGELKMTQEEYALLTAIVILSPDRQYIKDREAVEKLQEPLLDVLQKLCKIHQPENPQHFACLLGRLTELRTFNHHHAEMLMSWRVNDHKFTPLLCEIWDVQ
Chain of Retinoic acid receptor RXR-alpha (Homo sapiens) (P19793 whole entry, looked up): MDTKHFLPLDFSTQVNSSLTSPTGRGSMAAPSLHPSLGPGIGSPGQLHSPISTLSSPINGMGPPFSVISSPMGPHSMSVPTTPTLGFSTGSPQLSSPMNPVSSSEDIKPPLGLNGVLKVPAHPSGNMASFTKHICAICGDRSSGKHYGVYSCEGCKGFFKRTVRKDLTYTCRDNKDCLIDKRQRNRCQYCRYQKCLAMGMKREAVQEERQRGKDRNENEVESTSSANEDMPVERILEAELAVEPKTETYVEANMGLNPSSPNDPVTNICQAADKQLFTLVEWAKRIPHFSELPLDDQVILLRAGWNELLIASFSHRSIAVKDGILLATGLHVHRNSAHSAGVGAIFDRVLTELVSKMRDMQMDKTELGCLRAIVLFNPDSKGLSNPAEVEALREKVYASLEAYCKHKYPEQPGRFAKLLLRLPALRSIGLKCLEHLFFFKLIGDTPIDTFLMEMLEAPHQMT
Chain of Vitamin D3 receptor (Homo sapiens) (P11473 whole entry, looked up): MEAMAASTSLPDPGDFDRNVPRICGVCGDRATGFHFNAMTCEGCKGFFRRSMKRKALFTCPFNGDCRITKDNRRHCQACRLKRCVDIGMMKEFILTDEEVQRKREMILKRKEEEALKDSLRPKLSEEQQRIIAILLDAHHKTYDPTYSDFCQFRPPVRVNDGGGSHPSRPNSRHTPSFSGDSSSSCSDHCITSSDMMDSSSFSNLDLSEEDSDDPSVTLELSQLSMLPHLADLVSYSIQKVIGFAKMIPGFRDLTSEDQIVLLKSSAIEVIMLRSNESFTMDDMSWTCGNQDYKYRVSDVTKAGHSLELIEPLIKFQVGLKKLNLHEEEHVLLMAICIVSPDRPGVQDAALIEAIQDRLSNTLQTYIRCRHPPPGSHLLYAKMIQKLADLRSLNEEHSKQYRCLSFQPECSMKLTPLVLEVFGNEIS
Chain of Peroxisome proliferator-activated receptor delta (Homo sapiens) (Q03181 whole entry, looked up): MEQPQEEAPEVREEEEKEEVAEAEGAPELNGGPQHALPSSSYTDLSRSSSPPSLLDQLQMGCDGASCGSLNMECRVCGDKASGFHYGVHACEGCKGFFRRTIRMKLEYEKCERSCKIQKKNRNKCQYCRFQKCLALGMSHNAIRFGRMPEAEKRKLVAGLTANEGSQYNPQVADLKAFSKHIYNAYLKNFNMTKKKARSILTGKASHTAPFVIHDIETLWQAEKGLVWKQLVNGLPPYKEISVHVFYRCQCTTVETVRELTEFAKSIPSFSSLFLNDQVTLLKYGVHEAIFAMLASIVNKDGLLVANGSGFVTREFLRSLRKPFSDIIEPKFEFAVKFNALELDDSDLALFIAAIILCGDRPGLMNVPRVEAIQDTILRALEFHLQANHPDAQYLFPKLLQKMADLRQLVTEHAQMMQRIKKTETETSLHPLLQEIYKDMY

C1=CCC=C1
inactive: [1] | [2] | [3] | [4] | [5] | [6] | [7] | [8] | [9] | [10] | [11]

OCC(Br)CBr (configuration not stated)
not listed: [4] | [5] | [10]
inactive: all other assays above

NC(=O)C(Cl)Cl
not listed: [10] | [14] | [15] | [16] | [17] | [18]
inactive: all other assays above

COC(=O)C(C)N(C(=O)c1ccco1)c1c(C)cccc1C (configuration not stated)
not listed: [10] | [15] | [16] | [17]
inactive: all other assays above

O=c1[nH]c2cc(Cl)ccc2n1C1CCNCC1
not listed: [5] | [10] | [20]
inactive: all other assays above

CCCCn1cc[n+](C)c1 (tested in a mixture with another compound)
not listed: [1] | [10] | [12] | [14] | [15] | [16] | [17] | [18]
inactive: all other assays above

CNC(=O)Oc1cc(C)cc(C(C)C)c1
active: [20] 11 µM
not listed: [5] | [10] | [13] | [15] | [16] | [17]
inactive: all other assays above

CNC(C)(C)Cc1ccccc1
not listed: [1] | [3] | [4] | [10] | [13] | [15] | [16]
inactive: all other assays above

CCCCN(CCCC)C(=S)[S-].CCCCN(CCCC)C(=S)[S-].[Ni+2]
not listed: [10] | [12] | [14] | [15] | [16]
inactive: all other assays above

O=S(=O)(O)F
not listed: [2] | [10] | [15]
inactive: all other assays above

CC(C)NCC(O)c1ccccc1Cl (configuration not stated)
not listed: [3] | [10] | [15] | [16] | [17] | [18]
inactive: all other assays above

C=CCOC(=O)c1ccccc1N
not listed: [2] | [4] | [10] | [15] | [16] | [18] | [20]
inactive: all other assays above

CCCC[N+]1(C)CCCC1 (tested in a mixture with another compound)
inactive: [3] | [4] | [5] | [6] | [7] | [8] | [9] | [11] | [19] | [20]

c1cc[n+]2c(c1)-c1cccc[n+]1CC2
not listed: [10] | [15] | [16] | [18]
inactive: all other assays above

O=c1[nH]c(Cl)c(Cl)cc1Cl
not listed: [10] | [13] | [20]
inactive: all other assays above

CC(=O)[O-].CC(=O)[O-].O.O.[Zn+2]
not listed: [2] | [10] | [12] | [14] | [15] | [16] | [17] | [18]
inactive: all other assays above

CCN(CC)C(=O)N[C@@H]1C=C2c3cccc4[nH]cc(c34)C[C@@H]2N(C)C1
not listed: [2] | [10] | [12] | [14] | [15] | [17] | [18]
inactive: all other assays above

O=P(Cl)(Cl)Cl
inactive: [14] | [3] | [4] | [5] | [6] | [7] | [8] | [9] | [11] | [19] | [20]
